Inconclusive results are not listed. A call without a number means that no potency is given here. The source made the active and inactive calls. The call rests on the fitted dose curve; in most records, active means well fitted cell-killing curve with a large enough effect in the repeat runs; inconclusive means weak or mixed curves, or effect the other way; inactive means flat fitted curve, though single readings scatter.
assay: cAMP Responsive Elements (CRE) small molecule antagonists, cell-based qHTS assay: qHTS cell viability counter screen (AID 2060913); details: CRE-bla HEK293T viability, CellTiter-Glo luminescence, 5 h; series mostly up to 92.4 µM; further: nearly all actives have a fitted effect of over 40% in size
In short: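 Viability of NKH477-stimulated (0.25 uM final) CRE-bla HEK293T cells is measured by CellTiter-Glo luminescence following 3 hrs compound exposure at 37 C.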

| Compound | Potency | viability change, negative = cytotoxic |
| --- | --- | --- |
| OC[C@@H](O)[C@H](O)[C@@H](O)[C@@H](O)CO | inactive | – |
| NCCc1ccn[nH]1 | inactive | – |
| O/N=C/C=N/O | inactive | – |
| O=C(O)Cc1sc(-c2ccccc2)nc1-c1ccc(Cl)cc1 | inactive | – |
| COC(=O)[C@@H]1CC2=CC(=O)CC[C@]2(C)[C@@]23O[C@@H]2C[C@@]2(C)[C@@H](CC[C@@]24CCC(=O)O4)[C@H]13 | inactive | – |
| O=C1CC(c2ccc(Cl)cc2)CC(=O)N1 | inactive | – |
| O=C(O)CCCCC(=O)O | inactive | – |
| CC/C=C\CC/C=C/C(OCC)OCC | inactive | – |
| CC(=O)Oc1ccc([N+](=O)[O-])cc1CCl | inactive | – |
| CCCCC(CC)CCC(CC(C)C)OS(=O)(=O)O (stereo not given) | inactive | – |
| O=S(=O)(O)CCO | inactive | – |
| CO[Si](CCCn1c(=O)n(CCC[Si](OC)(OC)OC)c(=O)n(CCC[Si](OC)(OC)OC)c1=O)(OC)OC | inactive | – |
| CCCC(=O)CC | inactive | – |
| COc1c2occc2cc2ccc(=O)oc12 | inactive | – |
| SCCc1cnccn1 | inactive | – |
| CC(C(=O)O)c1ccc(C(=O)c2cccs2)cc1 (stereo not given) | inactive | – |
| CC/C=C\CCO | inactive | – |
| C=COCCOCCOCCOC=C | inactive | – |
| COC(=O)C(C)Oc1ccc(Oc2ncc(C(F)(F)F)cc2Cl)cc1 (stereo not given) | inactive | – |
| CSCCC=O | inactive | – |

| Compound | Potency | viability change, negative = cytotoxic |
| --- | --- | --- |
| CCOC(=O)c1ccc(C)cc1 | inactive | – |
| NCc1ccco1 | inactive | – |
| C=C[Si](OCCOC)(OCCOC)OCCOC | inactive | – |
| Cc1cc(N)c(S(=O)(=O)O)cc1Cl | inactive | – |
| CCOC(=O)c1ccc(I)cc1 | inactive | – |
| CC(CC(C#N)(c1ccccc1)C(C)C)N(C)C (stereo not given) | inactive | – |
| C#C[C@]1(O)CC[C@H]2[C@@H]3CCC4=Cc5oncc5C[C@]4(C)[C@H]3CC[C@@]21C | inactive | – |
| CC(=O)OCC(=O)[C@@]1(OC(C)=O)[C@@H](C)C[C@H]2[C@@H]3C[C@H](F)C4=CC(=O)C=C[C@]4(C)[C@@]3(F)[C@@H](O)C[C@@]21C | inactive | – |
| O=C(O)CN(CCCN(CC(=O)O)CC(=O)O)CC(=O)O | – | 0.188% [at 18.9 µM] (inactive) |
| c1ccc2c(c1)[nH]c1ccccc12 | inactive | – |
| CCOC(=O)c1ccccc1C | inactive | – |
| CN1CCN(c2c(F)cc3c(=O)c(C(=O)O)cn4c3c2SCC4)CC1 | inactive | – |
| CCCCCCOC(=O)CC(CC(=O)OCCCCCC)(OC(=O)CCC)C(=O)OCCCCCC | inactive | – |
| c1ccc2cc3c4ccccc4c4ccccc4c3cc2c1 | inactive | – |
| Cc1cc(O)c2c(O)c3c(O)cccc3cc2c1 | inactive | – |
| CC/C=C1/OC(=O)c2ccccc21 | inactive | – |
| CC(C)OP(=O)(CP(=O)(OC(C)C)OC(C)C)OC(C)C | inactive | – |
| O=CCCc1ccccc1 | inactive | – |
| NC(=O)NS(=O)(=O)c1ccc(Cl)cc1 | inactive | – |
| C1=C\CC/C=C\CC/1 | inactive | – |

assay: cAMP Responsive Elements (CRE) small molecule agonists, cell-based qHTS assay: qHTS cell viability counter screen (AID 2060914); details: CRE-bla HEK293T viability, CellTiter-Glo luminescence, 5 h; series mostly up to 92.4 µM;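 further: viability read after 3 h of compound exposure; nearly all actives have a fitted effect of over 50% in size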
In short: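 CRE-bla HEK 293T cells, plated 18 h at 37 °C, were exposed to compounds for 3 h at 37 °C/5% CO2. Viability was then measured in the same wells by CellTiter-Glo luminescence after 30 min at room temperature.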

| Compound | Potency | activity change, negative = cytotoxicity |
| --- | --- | --- |
| OC[C@@H](O)[C@H](O)[C@@H](O)[C@@H](O)CO | inactive | – |
| NCCc1ccn[nH]1 | inactive | – |
| O/N=C/C=N/O | inactive | – |
| O=C(O)Cc1sc(-c2ccccc2)nc1-c1ccc(Cl)cc1 | inactive | – |
| COC(=O)[C@@H]1CC2=CC(=O)CC[C@]2(C)[C@@]23O[C@@H]2C[C@@]2(C)[C@@H](CC[C@@]24CCC(=O)O4)[C@H]13 | inactive | – |
| O=C1CC(c2ccc(Cl)cc2)CC(=O)N1 | inactive | – |
| O=C(O)CCCCC(=O)O | inactive | – |
| CC/C=C\CC/C=C/C(OCC)OCC | inactive | – |
| CC(=O)Oc1ccc([N+](=O)[O-])cc1CCl | inactive | – |
| CCCCC(CC)CCC(CC(C)C)OS(=O)(=O)O (stereo not given) | inactive | – |
| O=S(=O)(O)CCO | inactive | – |
| CO[Si](CCCn1c(=O)n(CCC[Si](OC)(OC)OC)c(=O)n(CCC[Si](OC)(OC)OC)c1=O)(OC)OC | inactive | – |
| CCCC(=O)CC | inactive | – |
| COc1c2occc2cc2ccc(=O)oc12 | inactive | – |
| SCCc1cnccn1 | inactive | – |
| CC(C(=O)O)c1ccc(C(=O)c2cccs2)cc1 (stereo not given) | inactive | – |
| CC/C=C\CCO | inactive | – |
| C=COCCOCCOCCOC=C | inactive | – |
| COC(=O)C(C)Oc1ccc(Oc2ncc(C(F)(F)F)cc2Cl)cc1 (stereo not given) | inactive | – |
| CSCCC=O | inactive | – |

| Compound | Potency | activity change, negative = cytotoxicity |
| --- | --- | --- |
| CCOC(=O)c1ccc(C)cc1 | inactive | – |
| NCc1ccco1 | inactive | – |
| C=C[Si](OCCOC)(OCCOC)OCCOC | inactive | – |
| Cc1cc(N)c(S(=O)(=O)O)cc1Cl | inactive | – |
| CCOC(=O)c1ccc(I)cc1 | inactive | – |
| CC(CC(C#N)(c1ccccc1)C(C)C)N(C)C (stereo not given) | inactive | – |
| C#C[C@]1(O)CC[C@H]2[C@@H]3CCC4=Cc5oncc5C[C@]4(C)[C@H]3CC[C@@]21C | inactive | – |
| CC(=O)OCC(=O)[C@@]1(OC(C)=O)[C@@H](C)C[C@H]2[C@@H]3C[C@H](F)C4=CC(=O)C=C[C@]4(C)[C@@]3(F)[C@@H](O)C[C@@]21C | inactive | – |
| O=C(O)CN(CCCN(CC(=O)O)CC(=O)O)CC(=O)O | – | -8.11% [at 18.9 µM] (inactive) |
| c1ccc2c(c1)[nH]c1ccccc12 | inactive | – |
| CCOC(=O)c1ccccc1C | inactive | – |
| CN1CCN(c2c(F)cc3c(=O)c(C(=O)O)cn4c3c2SCC4)CC1 | inactive | – |
| CCCCCCOC(=O)CC(CC(=O)OCCCCCC)(OC(=O)CCC)C(=O)OCCCCCC | inactive | – |
| c1ccc2cc3c4ccccc4c4ccccc4c3cc2c1 | inactive | – |
| Cc1cc(O)c2c(O)c3c(O)cccc3cc2c1 | inactive | – |
| CC/C=C1/OC(=O)c2ccccc21 | inactive | – |
| CC(C)OP(=O)(CP(=O)(OC(C)C)OC(C)C)OC(C)C | inactive | – |
| O=CCCc1ccccc1 | inactive | – |
| NC(=O)NS(=O)(=O)c1ccc(Cl)cc1 | inactive | – |
| C1=C\CC/C=C\CC/1 | inactive | – |

Reference: PubChem BioAssay (Tox21)
